We go through 40 molecules from PubChem BioAssay (NCATS).

Molecules are shown by their SMILES. Results filed as inconclusive are left out. The source made the active and inactive calls. The call rests on the fitted dose curve; in most records, active means well fitted cell-killing curve with a large enough effect; inconclusive means small, poorly fitted or top-dose-only effect, or effect the other way; inactive means no such curve, though single readings can be large or run the other way.
Potency means the concentration at half of the fitted maximal effect.

This test in a line: Quantitative High-Throughput drug screen in 47 multiple myeloma cell lines against the NCATS MIPE library collection: KMS28PE_JCRB cell viability assay (AID 1918983). Further: nearly all actives have a fitted effect of over 35% in size. Particulars: KMS28PE multiple myeloma viability, CellTiter-Glo ATP, 48 h; series mostly up to 45.8 µM. The text has this:
PI: Beverly A. Mock Ph.D.
Laboratory of Cancer Biology and Genetics,
Center for Cancer Research, National Cancer Institute,
National Institute of Health, Bethesda, Maryland
Drug resistance and disease progression are common in multiple myeloma (MM) patients, underscoring the need for new therapeutic combinations. […] We hypothesized that effective combinations would reduce MYC expression and enhance p16 activity. […] These preclinical data identify potentially useful drug combinations for evaluation in drug-resistant MM and reveal potential mechanisms of combined drug sensitivity.
Described herein is the primary MIPE qHTS used to cherrypick compounds. Validated compounds were then further tested for potential synergistic activiy.
[1] Peat TJ, Gaikwad SM, Dubois W, Gyabaah-Kessie N, Zhang S, Gorjifard S, Phyo Z, Andres M, Hughitt VK, Simpson RM, Miller MA, Girvin AT, Taylor A, Williams D, D'Antonio N, Zhang Y, Rajagopalan A, Flietner E, Wilson K, Zhang X, Shinn P, Klumpp-Thomas C, McKnight C, Itkin Z, Chen L, Kazandijian D, Zhang J, Michalowski AM, Simmons JK, Keats J, Thomas CJ, Mock BA. Drug combinations identified by high-throughput screening promote cell cycle transition and upregulate Smad pathways in myeloma. Cancer Lett. 2023 Aug 1;568:216284. doi: 10.1016/j.canlet.2023.216284. Epub 2023 Jun 24. PMID: 37356470; PMCID: PMC10408729.
SEQUENCE No. (e.g., 1, 2, 3, etc.); […] (e.g., Cells, Incubation, Reagent, etc.); VALUE and DESCRIPTION.
1; Cells; 5 uL; white, solid bottom 1536-well Greiner assay plate.
2; Compounds; 23 nL; Kalypsis pin tool (Wako USA) equipped with a 1536-well pin head to transfer to the assay plates.
3; Incubation; 48 hours; 37C incubation.
4; Reagent;5uL; CellTiter Glo (Promega).
5; Detector; 425V; Luminescence; Viewlux PerkinElmer.
NOTES (numbers refer to Sequence numbers above)
1. The cell-based screening methods employed in this study were like those previously published. Briefly, the corresponding myeloma cell lines were screened in 1,536-well plates with 500 cells, 5-uL per well for inhibition of cell viability (assessed by measuring ATP levels with CellTiterGlo).
2. NCATS MIPE 4.0 library of approved and investigational drugs were added using the Kalypsis pin tool. Wells treated with DMSO only for 100% viability and media only for 0% viability were used as controls.
3. The assay plates were covered and incubated for 48 hours in a 37C, 5% CO2 incubator with controlled humidity.
4. After 48 hours, CellTilter-GloTM luminescent substrate mix (Promega) reagent was added to the assay plate and plates we incubated for 5 min at room temperature.
5. Signal was measured as median relative luminescence units on a ViewLux (PerkinElmer) multiplate reader.
[1] Heske CM, Davis MI, Baumgart JT, Wilson K, Gormally MV, Chen L, Zhang X, Ceribelli M, Duveau DY, Guha R, Ferrer M, Arnaldez FI, Ji J, Tran HL, Zhang Y, Mendoza A, Helman LJ, Thomas CJ. Matrix Screen Identifies Synergistic Combination of PARP Inhibitors and Nicotinamide Phosphoribosyltransferase (NAMPT) Inhibitors in Ewing Sarcoma. Clin Cancer Res. 2017 Dec 1;23(23):7301-7311. doi: 10.1158/1078-0432.CCR-17-1121. Epub 2017 Sep 12. PMID: 28899971; PMCID: PMC6636827.
`COc1cc2ncnc(-n3nc(-c4ccccn4)nc3N)c2cc1OC`: the Potency is 11.8 µM (active).
In the case of `CC1(C)S[C@H]2[C@H](NC(=O)[C@@H](N)c3ccc(O)cc3)C(=O)N2[C@@H]1C(=O)O`, the Potency is 18.7 µM (active).
The entry for `CCOC(=O)O[C@]1(C(=O)OCCl)CC[C@@H]2[C@H]3CCC4=CC(=O)C=C[C@]4(C)[C@@H]3[C@@H](O)C[C@@]21C` is “inactive”.
In the case of `COc1ccc(-n2c(C)c([N+](=O)[O-])c3ccc(O)cc32)cc1`, the Potency entry was “inactive”.
Consider `Cc1ccc(F)c(NC(=O)Nc2ccc(-c3cccc4[nH]nc(N)c34)cc2)c1`, for which the Potency was 26.4 µM (active).
Consider `COc1cc(Nc2ncc(F)c(Nc3ccc4c(n3)NC(=O)C(C)(C)O4)n2)cc(OC)c1OC`, for which the Potency was 0.833 µM (active).
Regarding `O=C(NCc1ccccc1)c1csc(Nc2ccncn2)n1`, the Potency is 16.6 µM (active).
As for `C=C1C(=O)OC(CCCCCCCC)C1C(=O)O` (stereo not given), the Potency entry is “inactive”.
In the case of `COc1ccc(Cc2ccc(NC(N)=O)cc2)cc1-c1cccc(Cl)c1`, the Potency result is “inactive”.
The entry for `Cc1ccn(-c2ccc(-c3ncco3)cc2)c(=O)c1-c1ccc2nc(N)ncc2c1` is “inactive”.
The value for `CCn1cc(C(=O)O)c(=O)c2ccc(C)nc21` was “inactive”; that for `O=C(O)C=Cc1ccc(O)c(O)c1` was 2.96 µM (active).
For `COc1cc2nc(-c3ccc(N4CCN(C)CC4)cc3)nc(NCCN3CCOCC3)c2cc1OC`, the Potency was 0.0662 µM (active).
Take `COc1cccc2c1CCCC2CCCN1CCN(C2CCCCC2)CC1` (stereo not given): the Potency was 14.8 µM (active).
The figure for `O=C(NCc1ccncc1)C12C[C@H]3C[C@@H](C1)CC(c1ccc(Cl)cc1)(C3)C2` is 23.5 µM (active).
For the molecule `CC[C@H]1OC(=O)[C@H](C)[C@@H](O[C@H]2C[C@@](C)(OC)[C@@H](O)[C@H](C)O2)[C@H](C)[C@@H](O[C@@H]2O[C@H](C)C[C@H](N(C)C)[C@@H]2O)[C@](C)(O)C[C@@H](C)CN(C)[C@H](C)[C@@H](O)[C@]1(C)O`, the Potency result is “inactive”.
In the case of `NC(=O)c1ccc2nc(-c3ccc(Oc4ccc(Cl)cc4)cc3)[nH]c2c1`, the Potency result is “inactive”.
As to `CC(C)(C)Cn1c(N)nc2ccc(-c3[nH]c(C(C)(C)C)nc3-c3ccc(F)cc3)nc21`, the Potency was 23.5 µM (active).
For `CO[C@@H](C(=O)N1Cc2[nH]nc(NC(=O)c3ccc(N4CCN(C)CC4)cc3)c2C1)c1ccccc1`, the Potency was 6.62 µM (active).
Take `O=C1c2c(O)cc(O)cc2O[C@H](c2cc(O)c(O)c(O)c2)[C@H]1O`: the Potency was 20.9 µM (active).
`CCC(CC)[C@H](NC(C)=O)[C@@H]1[C@H](O)[C@@H](C(=O)O)C[C@@H]1N=C(N)N`: the Potency result was “inactive”.
`O=C1C(Cl)=C(NCCN2CCOCC2)C(=O)c2ncccc21`: the Potency is 4.18 µM (active).
For `CC(C)[C@H](CO)Nc1nc(Nc2ccc(C(=O)O)c(Cl)c2)c2ncn(C(C)C)c2n1`, the Potency is 37.2 µM (active).
The value for `C[C@@H]1CCN(C(=O)CC#N)C[C@H]1N(C)c1ncnc2[nH]ccc12` was “inactive”; that for `CN1C[C@H]2c3ccccc3Oc3ccc(Cl)cc3[C@@H]2C1` was “inactive”; that for `CC(=O)Oc1cc2c(s1)CCN(C(C(=O)C1CC1)c1ccccc1F)C2` (stereo not given) was 2.64 µM (active).
Turning to `Cc1ccc(C(=O)Nc2cccc(C(F)(F)F)c2)cc1Nc1nc(-c2cccnc2)nc2c1cnn2C`, the Potency is 26.4 µM (active).
For `CC[C@]1(O)C[C@@H]2CN(CCc3c([nH]c4ccccc34)[C@@](C(=O)OC)(c3cc4c(cc3OC)N(C=O)[C@@H]3C45CCN4CC=C[C@](CC)([C@H]45)[C@@H](OC(C)=O)[C@]3(O)C(=O)OC)C2)C1` (stereo not given in full), the Potency was 23.5 µM (active).
In the case of `O=C(O)[C@H]1O[C@H](Oc2cc3oc(-c4ccccc4)cc(=O)c3c(O)c2O)[C@H](O)[C@@H](O)[C@H]1O`, the Potency was 16.6 µM (active).
In the case of `O=C1NC(=O)C(=Cc2ccc3nccnc3c2)S1`, the Potency is 10.2 µM (active).
The value for `CS(=O)(=O)N(Cc1ccco1)CC(O)Cn1c2ccccc2c2ccccc21` (stereo not given) was 5.9 µM (active); that for `CC(C)n1cnc2c(NCCCCCCNC(=O)OC(C)(C)C)nc(NCCO)nc21` was 18.7 µM (active).
The value for `C[C@]12CCC3c4ccc(O)cc4CCC3C1CCC2=O` (stereo not given in full) was 11.8 µM (active); that for `NC(=O)c1cnc(-c2ccc(C3(N)CCC3)cc2)c(-c2ccccc2)c1` was 0.332 µM (active); that for `Nc1ncnc2c1ncn2[C@@H]1O[C@@H](CO)[C@H](O)[C@H]1O` was “inactive”.
As to `O=C(Nc1cccc(Br)c1)c1cccc(S(=O)(=O)N2CCCCCC2)c1`, the Potency was 23.5 µM (active).
For `O=C(NC1CCOCC1)c1ccc(-c2cc(-c3cn[nH]c3-c3ccccn3)ccn2)cc1`, the Potency result is “inactive”.
The value for `Cc1cnc(C(=O)O)c[n+]1[O-]` was 23.5 µM (active).
Regarding `c1cc(-c2sc(-c3ccncc3)c(-c3ccncc3)c2-c2ccncc2)ccn1`, the Potency result was “inactive”.
The figure for `Clc1ccc(C(c2ccc(Cl)cc2)n2cc[n+](CC(OCc3ccc(Cl)cc3Cl)c3ccc(Cl)cc3Cl)c2)cc1` (stereo not given) is 20.9 µM (active).
